This is a sample that favours compounds with a hit; in the whole collection about 3.2% have one here.
DENV2 CPE rescue: DENV2-induced cell death inhibition; CPE inhibition, % at 9.99 µM; actives 1.7% (n = 350,000); DENV2-infected cells, cytopathic effect rescue, plate reader; in the data active means CPE inhibition above about 20%, passing the limit was not always enough; inconclusive means no clear call, values can overlap the other calls; tested in BHK-21 cells;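 further: 0% = median of neutral control wells and 100% = median of positive control wells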
ERAP1 inh: inhibitors of human ERAP1 aminopeptidase. Q9NZ08. recombinant ERAP1, Leu-AMC fluorescence, 60 min. inhibition, % at 10.7 µM. actives 0.15% (n = 340,000);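 active means mean replicate inhibition of at least 30%, or all replicates individually reaching that 30% level; inactive means mean below 30% and not every replicate reaching it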;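 further: 0% = neutral control wells and 100% = L-leucinethiol positive control wells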
Target sequence (Q9NZ08 whole entry, looked up): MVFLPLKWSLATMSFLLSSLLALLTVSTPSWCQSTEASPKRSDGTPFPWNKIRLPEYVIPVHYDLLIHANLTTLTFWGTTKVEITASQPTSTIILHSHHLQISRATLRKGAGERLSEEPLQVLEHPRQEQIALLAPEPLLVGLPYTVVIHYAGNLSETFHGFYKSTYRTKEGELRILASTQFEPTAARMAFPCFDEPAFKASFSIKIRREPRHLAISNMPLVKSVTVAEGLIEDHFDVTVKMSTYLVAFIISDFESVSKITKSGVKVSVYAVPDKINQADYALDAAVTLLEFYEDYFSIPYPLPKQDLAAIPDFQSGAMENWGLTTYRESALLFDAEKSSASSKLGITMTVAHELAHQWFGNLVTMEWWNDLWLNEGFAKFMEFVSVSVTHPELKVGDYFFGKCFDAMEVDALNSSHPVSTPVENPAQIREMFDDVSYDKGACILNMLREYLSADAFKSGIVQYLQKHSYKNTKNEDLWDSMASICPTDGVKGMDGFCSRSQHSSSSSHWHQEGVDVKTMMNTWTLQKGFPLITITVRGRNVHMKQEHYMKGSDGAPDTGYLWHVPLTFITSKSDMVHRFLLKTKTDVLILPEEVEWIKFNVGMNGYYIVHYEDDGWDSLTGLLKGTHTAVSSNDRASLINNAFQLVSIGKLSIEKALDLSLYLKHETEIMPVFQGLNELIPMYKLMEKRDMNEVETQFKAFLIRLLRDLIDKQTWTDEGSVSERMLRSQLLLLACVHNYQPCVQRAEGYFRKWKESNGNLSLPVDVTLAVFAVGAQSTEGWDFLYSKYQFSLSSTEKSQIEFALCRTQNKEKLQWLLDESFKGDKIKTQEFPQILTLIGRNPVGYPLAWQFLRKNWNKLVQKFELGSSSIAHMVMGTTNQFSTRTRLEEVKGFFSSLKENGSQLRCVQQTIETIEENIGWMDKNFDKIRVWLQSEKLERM
GSIS activator: GLuc luminescence reporter in INS-1E cells, primary screen for activators of glucose-dependent secretion of insulin | INS-1E GLuc reporter insulin secretion, 2-3 h | activation, % at 16.6 µM | actives 0.61% (n = 370,000);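 active means lowest replicate activation of at least 40%, so every replicate reaches that level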;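 further: 0% = median of neutral control wells and 100% = median of IBMX positive control wells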
CaV13 ICDI inh: Primary screen for inhibitors of IQ motif and Ca2+-dependent inactivation inhibitor domain binding in CACNA1D, Förster resonance energy transfer in living cells, …; inhibition, % at 12.3 µM; HEK cells, CFP/YFP FRET ICDI-IQ, plate reader, 10 min; percent FRET-ratio fall versus neutral wells; actives 0.098% (n = 340,000); AID 743397;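 active means mean replicate inhibition of at least 30% and at least 1% of replicates passing that level; inconclusive means only one of the two criteria is met; inactive means neither criterion is met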;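 further: 0% = median of the neutral control wells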
Ecoli rRNA inh: selective bacterial rRNA inhibition in E. coli; E. coli WT GFP vs humanized-ribosome RFP mutants, fluorescence, 24 h; hits give low values; DMSO median 0, no signal -100; GFP signal change (wild-type ribosome), % (test concentration not listed); actives 1.6% (n = 350,000); AID 720706;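 active means significant combined selectivity score with lowered wild-type GFP, culture density cut under 30%, mutant RFP and density less affected; inactive means any of these conditions unmet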
PGC1a acetyl inh: lowers PGC1a acetylation signal in U2OS cells | inhibition, % at 15.6 µM | AID 651687 | actives 0.17% (n = 350,000) | AlphaScreen anti-acetyl-lysine; with virally co-expressed GCN5 acetyltransferase;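 active means every replicate shows inhibition of at least 40%; inconclusive means mean inhibition at least 40% but some replicate below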;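 further: 0% = neutral control wells and 100% = positive control wells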
Active calls of the source: *; ? = inconclusive; · = no result shown; ! = not active in a repeat.

SMILES	DENV2 CPE rescue	ERAP1 inh	GSIS activator	CaV13 ICDI inh	Ecoli rRNA inh	PGC1a acetyl inh
COc1ccc(NC(=O)CN(C)CCOc2ccc(Cl)cc2)cc1OC	47*	-5	-2	-13	-9	-8
CCOC(=O)c1ccc(NC(=O)C2=C(C)Nc3nc(CCCO)nn3C2c2cccc(C)c2)cc1 (stereo unspecified)	73*	-3	13	-3	-1	·
COc1ccc(CNc2ccc([N+](=O)[O-])cc2C)cc1	-4	4	-3	-5	-24*	4
O=C(NCc1cccc(F)c1)Nc1nnc([C@H]2C[C@H](O)[C@@H](CO)O2)s1	31*	-2	4	-6	18	-12
COc1ccc(NS(=O)(=O)c2nnc(NC(=O)c3ccccc3F)s2)cc1	-5	3	8	-6	-10*	2
CO[C@@H]1CN(C)C(=O)c2cc(NC(=O)C3CCOCC3)ccc2OC[C@@H](C)N(CC2CC2)C[C@@H]1C	0	-4	10	·	1	-4
O=C(O)c1ccc(COc2ccc3ccccc3c2)o1	-4	·	-6	-15	-17*	9
COc1ccc(NC(=O)N(C)C[C@@H]2Oc3ccc(NC(=O)Nc4cccc5ccccc45)cc3C(=O)N([C@H](C)CO)C[C@H]2C)cc1	·	1	-17	·	0	-7
C[C@H](NC(=O)[C@H]1[C@H](CO)[C@H]2Cn3c(ccc(-c4ccccc4)c3=O)[C@@H]1N2C)c1ccccc1	?	-2	-5	·	-1	·
O=S(=O)(N1CCOCC1)n1c(Cc2ccccc2)nc2ccccc21	·	·	49*	·	·	-6
C[C@H](CO)N1C[C@H](C)[C@@H](CN(C)Cc2ccncc2)Oc2cc(C3=CCCCC3)ccc2S1(=O)=O	-7	0	3	·	-23	-19
Nc1cccc(Oc2c(F)c(F)c(Oc3cccc(N)c3)c(F)c2F)c1	9	-1	11	6	-19	3
CC1(C(=O)NCc2ccccc2)CSCC(=O)N1CCc1c[nH]c2ccccc12 (stereo unspecified)	-5	·	-11	-7	-41*	·
CC(=O)OC(C=C(C)C)C/C(C)=C/COc1c2ccoc2cc2oc(=O)ccc12 (stereo unspecified)	-7	-3	25	-4	-21*	6
C[C@H](CO)N1C[C@H](C)[C@@H](CN(C)C(=O)C2CC2)OCc2cnnn2CCCC1=O	49*!	8	-2	-6	1	-10
O=C(Nc1ccc(F)cc1)N1CC(=O)N2[C@H](CO)[C@H](c3ccc(C#Cc4ccccc4)cc3)[C@@H]2C1	·	·	-36	·	-8	·
C[C@@H]1CN([C@H](C)CO)C(=O)c2cc(NC(=O)Cc3cn(C)c4ccccc34)ccc2O[C@@H]1CN(C)C(=O)NC1CCCCC1	-1	-3	-29	·	0	1
COC(=O)c1ccc(COC(=O)CCS(=O)(=O)c2ccc(C)cc2)cc1	19	4	-3	-5	-2	·
CN(C(=O)c1ccc(NC(=O)Cc2cccc(NC(=O)C3CCN(C(=O)C4CC4)CC3)c2)cc1)C1CC1	34*	-4	-6	-10	2	-13
COc1ccc(-c2cccc(C(=O)Nc3ccc(OC)c(OC)c3)c2)cc1	·	·	·	0	·	-4
COc1ccc2c3c([nH]c2c1)[C@H](CO)N(Cc1ccncc1)CC31CCN(Cc2ccc(-c3ccccn3)cc2)CC1	1	-1	-1	·	-9	6
COc1ccc(S(=O)(=O)Nc2ccc3c(c2)C(=O)N([C@H](C)CO)C[C@H](C)[C@H](CN(C)C(=O)CCCN(C)C)OCCCC[C@H](C)O3)cc1	22*	-3	13	·	1	4
CO[C@@H]1CN(C)C(=O)c2cc(NC(C)=O)ccc2OC[C@H](C)N(S(=O)(=O)c2cn(C)cn2)C[C@H]1C	14	2	0	·	-2	5
Cc1cc(OC(C)C(=O)NC2CC(C)(C)NC(C)(C)C2)c2c(C)c(C)c(=O)oc2c1 (stereo unspecified)	45*	13	9	-5	15	-20
CCOC(=O)c1ccc(NC(=O)C(C)Sc2nc(O)c(-c3ccccc3)c(=O)[nH]2)cc1 (stereo unspecified)	-5	4	-20	-2	1	0
SMILES	DENV2 CPE rescue	ERAP1 inh	GSIS activator	CaV13 ICDI inh	Ecoli rRNA inh	PGC1a acetyl inh
N#C[C@@H]1[C@@H](c2ccccc2-c2ccc(F)cc2)[C@@H](CO)N1c1ncc(-c2ccccc2)s1	-4	4	-6	·	-2	3
CCN(CC(=O)NC(=O)NCc1ccco1)Cc1ccccc1	4	-3	16	-6	3	4
CCC(=O)N1CC2(CN(Cc3ccncc3)C2)c2c(n(C)c3cc(OC)ccc23)[C@@H]1CO	3	-2	16	·	1	-3
CO[C@H]1CN(C)C(=O)c2cc(NC(=O)C3CCC3)ccc2OC[C@H](C)N(C)C[C@@H]1C	73*	·	7	·	3	-6
COc1ccc(S(=O)(=O)N[C@@H]2C=C[C@H](CC(=O)NCCc3ccccc3)O[C@@H]2CO)cc1	-1	-1	-2	·	-5	-1
C[C@H]1CN([C@@H](C)CO)C(=O)c2cc(-c3ccccc3)cnc2O[C@@H]1CN(C)C(=O)C1CCCCC1	47*	2	1	·	-7	-1
COc1ccc(S(=O)(=O)Nc2cccc(-c3ccc4nncn4n3)c2)cc1F	-3	12	42*	2	8	·
COc1ccc(C(CC(=O)Nc2ccccn2)N2Cc3ccccc3C2=O)cc1 (stereo unspecified)	3	-2	-23	-19	-3	76*
Cc1cc2nc(-c3ccc[nH]c3=O)n(Cc3cccc(F)c3)c2cc1C	3	2	10	-5	-7	5
Cc1noc(C)c1S(=O)(=O)Nc1ccc2c(c1)CC(=O)N([C@@H](C)CO)C[C@H](C)[C@H](CN(C)S(=O)(=O)c1ccccc1)O2	-3	-1	8	·	-2	6
COc1ccc(C2/C=C\CN(C(=O)Nc3ccccc3)CC(=O)N2Cc2ccc(F)cc2)cc1 (stereo unspecified)	-3	0	-50	-5	-27*	0
Cc1ccc(S(=O)(=O)Nc2ccc3c(c2)CC(=O)N([C@H](C)CO)C[C@@H](C)[C@H](CN(C)S(=O)(=O)c2cccs2)O3)cc1	-5	-5	-9	·	-2	-10
Cc1noc(C)c1S(=O)(=O)Nc1ccc2c(c1)CC(=O)N([C@@H](C)CO)C[C@@H](C)[C@@H](CN(C)S(=O)(=O)c1cccs1)O2	-8	1	-37	·	2	-6
O=C(/C=C/c1cccnc1)/C=C/c1cccnc1	-5	-2	2	-2	-5	81*
Cc1cc(C(=O)Nc2ccc(Cl)cc2)c(C)n1-c1ccccc1	-5	·	7	-3	-40*	3
C[C@@H]1CN([C@H](C)CO)C(=O)c2cc(NC(=O)Nc3cccc4ccccc34)ccc2O[C@@H](C)CCCCO[C@@H]1CN(C)CC1CCCCC1	45*	-2	-5	·	-2	-5
CC1=CC2=NC(=O)/C(=C/c3cccn3Cc3ccccc3)C(=N)N2O1	3	2	12	-16	-35*	-11
COc1cccc(C2CC(c3ccc(Br)cc3)=NN2C(=O)c2ccncc2)c1OC (stereo unspecified)	-6	2	-9	-7	-35*	-22
CN(C)C(=O)[C@H]1[C@H](CO)[C@H]2Cn3c(ccc(-c4ccccc4F)c3=O)[C@H]2N1C(=O)c1cnccn1	-8	0	10	·	2	·

Source: PubChem BioAssay
